Among all 340,000 compounds or so, about 1,000 (0.29%) were called active. Rule as the data show it: inconclusive = inhibition above about 27% without an active follow-up result; inactive = below that. Only a sample is shown. Measured potencies and affinities stand elsewhere.

This assay can be described thus: H1N1 influenza NS1A inhibitors, functional cell based assay (AID 504329). The following applies: percent inhibition, at 12.5 µM, active compounds read high.
For the compound `O=C(NCCCN1CCOCC1)C(=O)NCC1OCCCN1S(=O)(=O)c1cc(F)ccc1F` (stereo unspecified), the inhibition is -1.53% (inactive). Turning to `COC(=O)c1cc(C)sc1NC(=S)N1CCN(CCc2ccccc2)CC1`, the inhibition was 4.17% (inactive).

Regarding `CCN1CCN(c2ccc(NC(=O)c3ccc4c(c3)OCCO4)cc2C)CC1`, the inhibition was -4.06% (inactive). The result for `COc1cccc(CCc2nc3ccccc3c(=O)n2N)c1` reads -4.28% (inactive). On to `COc1ccc(S(=O)(=O)n2nc(-c3ccc(Cl)cc3)cc2N)cc1`, for which the inhibition is 2.77% (inactive). `CCN(CC(=O)Nc1c(F)cccc1F)C(=O)c1cc([N+](=O)[O-])ccc1N1CCOCC1`: the inhibition is -7.79% (inactive). Turning to `Cc1cc(C)nc(NS(=O)(=O)c2ccc(NC(=S)NC(=O)C3CCCC3)cc2)n1`, the inhibition is -7.03% (inactive). Turning to `COC(=O)c1ccccc1NC(=O)N1CCN(c2ccc(OC)cc2)CC1`, the inhibition was 12% (inactive). Take `COc1cc(-c2cc(C(=O)OCC(=O)NC3CC3)c3ccccc3n2)cc(OC)c1OC`: the inhibition is -4.4% (inactive). As for `COc1ccc(C(=O)Nc2cnn(Cc3c(F)cccc3Cl)c2)cc1OC`, the inhibition was -4.35% (inactive). On to `O=C(N[C@H]1CP(=O)(Oc2ccccc2)O[C@H](COCc2ccccc2)[C@H]1O)C(Cl)(Cl)Cl` (stereo partly specified), for which the inhibition was -20.9% (inactive).

As to `CCOC(=O)c1ccc2ncc(C(=O)OCC)c(Nc3ccc(N4CCOCC4)cc3)c2c1`, the inhibition was 28.6% (inactive). As to `CCOC(=O)c1cnc2ccc(C)cc2c1NCCN1CCOCC1`, the inhibition was -11.3% (inactive). The result for `O=c1[nH]c(=S)[nH]cc1Oc1ccccc1` reads -0.47% (inactive); that for `CC(=O)N1c2ccc(S(=O)(=O)N3CCCC(C(=O)Nc4ccc(F)cc4)C3)cc2CC1C` (stereo unspecified), 1.22% (inactive); that for `CC1CCN(C2CCN(S(=O)(=O)c3ccc(F)cc3)CC2)CC1`, -14.4% (inactive). For `Cc1n[nH]c(=S)n(/N=C/c2cccs2)c1=O`, the inhibition is -10.9% (inactive). Next, `Cc1nn2c(=S)[nH]nc2[nH]c1=O`: 5.07% (inactive).

Take `COc1ccccc1OCC(=O)Nn1c(=S)[nH]c2ncccc2c1=O`: the inhibition is -1.5% (inactive). On to `CNCC(=O)Nc1c(C)n[nH]c1C`, for which the inhibition was -3.79% (inactive). Consider `COc1cc(C)ccc1OCC(=O)NC1CCCCCC1`, for which the inhibition is -0.58% (inactive). As to `CCC(C)NC(=O)COCc1cc(-c2ccc3c(c2)OCO3)on1` (stereo unspecified), the inhibition was -7.2% (inactive). Consider `COc1ccc(-c2sc3cc4c(cc3c2-c2ccc3c(c2)OCCO3)OCO4)cc1`, for which the inhibition was -11.4% (inactive). For the compound `ClCC1CSC(=NC23CC4CC(CC(C4)C2)C3)O1` (stereo unspecified), the inhibition is -6.27% (inactive). For the compound `C1=CC2=NC34CCCCC3CC3=C(CCCC3)N4C2=CC1=NC1CCCCC1` (stereo unspecified), the inhibition is 4.56% (inactive). Turning to `N#CC(C#N)=c1ccc2c(c1)N1C(c3ccccc3)=CC(c3ccccc3)C3CCCCC31N=2` (stereo unspecified), the inhibition is -4.24% (inactive). In the case of `C=CCN(c1ccccc1)S(=O)(=O)c1cccc(C(=O)NCC(c2ccc(OC)cc2)N2CCCCC2)c1` (stereo unspecified), the inhibition was 3.3% (inactive). As to `COc1ccc(C=NNc2ccc(S(=O)(=O)Nc3ccccc3C(=O)O)cc2[N+](=O)[O-])c(OC)c1`, the inhibition is 20.4% (inactive). For `Cc1ccc(NC(=S)NNc2ccc([N+](=O)[O-])cc2S(=O)(=O)Nc2ccccc2C(=O)O)cc1C`, the inhibition was 26.1% (inactive). In the case of `CSc1ccc(C=NNc2ccc(S(=O)(=O)Nc3ccccc3C(=O)O)cc2[N+](=O)[O-])cc1`, the inhibition was 3.57% (inactive). Consider `CC(=O)Nc1ccc(C=NNc2ccc(S(=O)(=O)Nc3ccccc3C(=O)O)cc2[N+](=O)[O-])cc1`, for which the inhibition was 15.1% (inactive).

On to `COc1cc(C=NNc2ccc(S(=O)(=O)Nc3ccccc3C(=O)O)cc2[N+](=O)[O-])ccc1O`, for which the inhibition is 14.4% (inactive). `COc1ccccc1NS(=O)(=O)c1ccc(N/N=C/c2c(C)nn(-c3ccccc3)c2N2CCCC2)c([N+](=O)[O-])c1`: the inhibition was 8.44% (inactive).

In the case of `COC(=O)Nc1ccc(S(=O)(=O)N2CCC(C(=O)N3CCCCC3C)CC2)cc1` (stereo unspecified), the inhibition was -11.1% (inactive). The result for `COc1ccccc1NS(=O)(=O)c1cc(C(=O)NCC(C)(C)N2CCOCC2)ccc1C` reads -2.2% (inactive); that for `CCOc1ccc(CN(CC)C(=O)Cc2c[nH]c3ccccc23)cc1OC`, -0.83% (inactive). Take `O=C(O)[C@H](Cc1ccccc1)N1C(=O)c2ccncc2C1=O`: the inhibition was -6.13% (inactive). Next, `CC(=O)c1c(C)[nH]c(C(=O)OCC(=O)NCc2ccc3c(c2)OCO3)c1C`: -0.39% (inactive). For `O=C(O)CNC(=O)CC1S/C(=N/N=C2/NC(=O)CS2)NC1=O` (stereo unspecified), the inhibition was 16.4% (inactive). For `NC1=NC(=O)C(CC(=O)NCc2ccccc2)S1` (stereo unspecified), the inhibition is 2.63% (inactive).

For `CCN=C1SC(CC(=O)NC(N)=O)C(=O)N1CC` (stereo unspecified), the inhibition was 0.98% (inactive). The result for `NC(=O)NC(=O)CC1S/C(=N/N=C2/NC(=O)CS2)NC1=O` (stereo unspecified) reads 5.04% (inactive); that for `CCN(CC)CCOc1ccccc1C(C)=O`, -6.91% (inactive); that for `COc1ccc(CNC(=O)C(C)Sc2ccc(S(=O)(=O)N3CCOCC3)cn2)cc1` (stereo unspecified), -8.84% (inactive).

Regarding `CN(C)C(=O)C(OC(=O)c1ccc2c(c1)CCCC2)c1ccccc1` (stereo unspecified), the inhibition was -4.12% (inactive). The result for `CC(=O)Nc1ccc(OCc2ccccc2)cc1[N+](=O)[O-]` reads -2.5% (inactive). As to `Nc1cc([N+](=O)[O-])ccc1OCc1ccccc1`, the inhibition is -17.4% (inactive). For the compound `S=C(Nc1ccc(Cl)cc1)Nc1ccc2c(c1)OCCO2`, the inhibition is -3.12% (inactive). `COc1ccc(OC)c(S(=O)(=O)Nc2c(C)cccc2C)c1`: the inhibition is -4.66% (inactive). On to `O=C1C(Cl)=C(NCCc2ccccc2)C(=O)c2ccccc21`, for which the inhibition is 28.7% (inactive). For `CN(CC(=O)NCCc1ccc(F)cc1)Cc1ccccc1`, the inhibition is 0.42% (inactive). In the case of `CCCNC1=C(N(C(C)=O)c2cccc(F)c2)C(=O)c2ccccc2C1=O`, the inhibition is -1.3% (inactive). Consider `CC(=O)N(Cc1ccc(F)cc1)c1cccc(C)c1C`, for which the inhibition is 5.28% (inactive).

For `O=C1C=C(Nc2ccc(Cl)cc2)CC(c2ccccc2)C1` (stereo unspecified), the inhibition is 1.69% (inactive). `CC(C)CCN1C(Nc2ccccc2)=NC[C@@H]1Cc1ccccc1`: the inhibition was -9.63% (inactive). In the case of `COC(=O)c1cc2ccccn2c2c(C(=O)OC)c(C(=O)OC)cc1-2`, the inhibition was 16.8% (inactive).

With `COC(=O)c1cc2c(-c3ccccc3)c(C)c3ccccn3c-2c1C(=O)OC`, the inhibition is 26.4% (inactive). As to `CC(=O)NC1c2ccccc2C(=O)N1Cc1ccccc1` (stereo unspecified), the inhibition was -3.85% (inactive).

As for `O=[N+]([O-])c1cccc(/C=N/Nc2nc(NCc3ccccc3)nc(N3CCOCC3)n2)c1`, the inhibition is 0.07% (inactive). The result for `O=[N+]([O-])c1ccc(/C=N/Nc2nc(NCc3ccccc3)nc(N3CCOCC3)n2)cc1` reads -9.38% (inactive); that for `COc1ccc(NC(=O)[C@H](CCS(C)(=O)=O)N2Cc3ccccc3C2=O)c(OC)c1`, 28.3% (inactive). For `C[C@H](OC(=O)c1[nH]cnc1C(=O)N1CCN(C(=O)OC(C)(C)C)CC1)c1ccccc1`, the inhibition was -7.71% (inactive).

In the case of `CC1=NN(c2ccc(Cl)c(C(=O)O)c2)C(=O)/C1=C\c1ccc(-c2ccc(C(=O)O)cc2)o1`, the inhibition is 19.4% (inactive). On to `CC1=NN(c2ccc(C(=O)O)cc2)C(=O)/C1=C/c1ccc(-c2ccccc2F)o1`, for which the inhibition was 23.6% (inactive). Take `CC(=O)Nc1ccc(S(=O)(=O)N2CCC3(CC2)OCCO3)cc1`: the inhibition is 4.94% (inactive). In the case of `COC(=O)c1ccc2c(c1)C(=O)/C(=C/c1ccc(O)cc1)O2`, the inhibition is -8.68% (inactive). `COC(=O)c1ccc2c(c1)C(C)(C)C(/C=C/c1ccc(OC)c(OC)c1OC)=[N+]2C`: the inhibition was 4.08% (inactive). For the compound `COC(=O)c1ccc2nc(C)c(C)nc2c1`, the inhibition was -1.98% (inactive).

For `COC(=O)c1ccc(O)cc1`, the inhibition was -1.72% (inactive).

As for `CNC(=O)c1c(C)noc1C`, the inhibition was -6.29% (inactive). Regarding `Clc1ccc(SCc2cc(N3CCOCC3)nc(-c3ccccn3)n2)cc1`, the inhibition was -0.35% (inactive).

Regarding `Clc1ccc(SCc2cc(Cl)nc(-c3ccccc3)n2)cc1`, the inhibition is 3.7% (inactive). For the compound `COc1ccccc1N/C=C(\C#N)c1nc2ccccc2[nH]1`, the inhibition was 10.7% (inactive). With `O=C(/C(=N\Nc1ccc(Br)cc1)Sc1nnnn1-c1ccccc1)c1ccccc1`, the inhibition was 4.24% (inactive).

In the case of `COc1ccc(N/N=C(/N=Nc2nc(C)cc(=O)[nH]2)c2ccccc2)cc1`, the inhibition is 26.3% (inactive). As for `Cc1cc(=O)[nH]c(N=N/C(=N/Nc2ccc(O)cc2)c2ccccc2)n1`, the inhibition was 13.6% (inactive). Take `C/C(=N\Nc1ccc(C(=O)O)cc1)c1ccc(Br)cc1`: the inhibition was -17.3% (inactive). `COc1ccc(S(=O)(=O)N2CCOC2CNC(=O)C(=O)NCCc2ccccc2)cc1OC` (stereo unspecified): the inhibition was 2.48% (inactive). Turning to `Cc1ccc(C)n1-n1cnc2sc3c(c2c1=O)CCC3`, the inhibition was 0.86% (inactive). On to `COc1ccccc1C(CNC(=O)c1ccc(S(=O)(=O)N2CCCCC2)cc1)N(C)C` (stereo unspecified), for which the inhibition was -6.72% (inactive). As for `O=C(O)C(Cc1ccccc1)N=C(NS(=O)(=O)c1ccccc1)c1ccccc1` (stereo unspecified), the inhibition is -1.07% (inactive). Regarding `Cc1ccc(NCc2ccc(O)c3ncccc23)cc1C`, the inhibition is -2.65% (inactive). For `Cc1ccc(C)c(S(=O)(=O)N2CCN(Cc3ccc(O)c4ncccc34)CC2)c1`, the inhibition was -17.5% (inactive). With `CCOC(=O)C1CCN(Cc2c(O)ccc3ccccc23)CC1`, the inhibition was -4.79% (inactive). For the compound `CCOC(=O)C1CCN(Cc2ccc(OC)c(C)c2OC)CC1`, the inhibition is 0.38% (inactive). For `OC1(C#CCN2CCCC2)CCCCC1`, the inhibition is -3.16% (inactive).

Turning to `Cc1ccc(F)cc1NC(=O)CSc1nnc(CNC(=O)c2ccco2)n1C`, the inhibition is -10.7% (inactive). The result for `N#CC(C#N)=C1NC(N)=C(C#N)C(c2ccccc2)=C1C#N` reads -3.59% (inactive).

`CCc1cccc(OCC(=O)N(C)CC(=O)Nc2cccc(F)c2)c1`: the inhibition is -9.68% (inactive). In the case of `CCN1CCCc2cc(CN(CCN3CCOCC3)C(=O)Nc3ccc(C)c(C)c3)ccc21`, the inhibition is 22.9% (inactive).

As to `CCOc1ccc(NC(=O)N(CCN2CCOCC2)Cc2ccc3c(c2)CCCN3CC)cc1`, the inhibition was 16.9% (inactive).

Values taken from PubChem BioAssay AID504329 (Southern Research Specialized Biocontainment Screening …, 2011).
